Test results taken from publication PMC7826789 (International Journal of Molecular Sciences, 2021).

Experiments:
Details in all cases: Compound Concentration (nM):1000
[1] = system: TNK1
[2] = system: TNK2
[3] = system: TNNI3K
[4] = system: T1, TRKA
T1 construct: gene NTRK1

[5] = system: T2, TRKB
T2 construct: gene NTRK2

[6] = system: T3, TRKC
T3 construct: gene NTRK3

[7] = system: TRPM6
[8] = system: TSSK1B
[9] = system: TSSK3
[10] = system: TTK
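Further: KINOMEscan scanMAX binding as percent activity remaining versus control; lower means stronger binding.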

Structure (SMILES) | Percent Control [1] | Percent Control [2] | Percent Control [3] | Percent Control [4] | Percent Control [5] | Percent Control [6] | Percent Control [7] | Percent Control [8] | Percent Control [9] | Percent Control [10]
CN(C)CCNC(=O)Nc1ccc(N(C)c2ccnc(Nc3ccc(CS(C)(=O)=O)cc3)n2)cc1.Cl [GW830900A] | 39% | 75% | 97% | 16% | 34% | 57% | 100% | 100% | 83% | 68%
NS(=O)(=O)c1ccc(N/N=C2\C(=O)Nc3ccc(C(=O)NCCc4c[nH]cn4)cc32)cc1 [GW300660X] | 100% | 100% | 92% | 20% | 52% | 57% | 100% | 100% | 100% | 11%
CCS(=O)(=O)c1ccc(OC)c(Nc2ncc(-c3cccc(F)c3)o2)c1 [GW621970X] | 38% | 90% | 66% | 11% | 30% | 48% | 88% | 100% | 100% | 100%
Cl.O=C(Nc1ccc(Oc2ccc3[nH]c(NC(=O)c4ccccc4)nc3c2)cc1)Nc1cc(C(F)(F)F)ccc1F [GW709042A] | 66% | 100% | 55% | 27% | 35% | 29% | 100% | 100% | 100% | 87%
CN(C)c1cc2c(Nc3ccc4c(cnn4Cc4ccccc4)c3)ncnc2cn1 [GW282974X] | 93% | 84% | 100% | 65% | 92% | 93% | 92% | 100% | 99% | 87%
O=C(Nc1n[nH]c2nc(-c3ccc(O)cc3)c(Br)cc12)C1CC1 [SB-725317] | 100% | 100% | 100% | 65% | 100% | 100% | 100% | 100% | 100% | 97%
Cl.c1ccc(Cc2nc3ccc(Nc4ncnc5ccccc45)cc3[nH]2)cc1 [GR269666A] | 100% | 100% | 84% | 100% | 92% | 100% | 97% | 70% | 100% | 51%
COc1ccc(COc2ccc(Cc3cnc(N)nc3N)cc2OC)cc1 [GW632580X] | 73% | 77% | 90% | 4.2% | 0.9% |  | 89% | 100% | 83% | 85%
COc1cc(C=NNc2ncnc3c2cnn3-c2ccccc2)ccc1O [GW513184X] | 67% | 100% | 84% | 66% | 100% | 99% | 100% | 98% | 100% | 100%
CC1=C(C(=O)Nc2ccc3[nH]ncc3c2)C(c2ccc3ccccc3c2)CC(=O)N1 (stereo not drawn) [GSK270822A] | 68% | 62% | 100% | 66% | 73% | 63% | 82% | 97% | 43% | 92%
COc1cc(C)c(N(C)C(=O)CN(C)C)cc1Nc1nc(Nc2cccc(F)c2C(N)=O)c2cc[nH]c2n1 [GSK2219385] | 83% | 100% | 100% | 87% | 100% | 100% | 100% | 100% | 100% | 71%
Nc1ncnc2occ(-c3ccc(NC(=O)Nc4cc(C(F)(F)F)ccc4F)cc3)c12 [GW770249X] | 85% | 100% | 40% | 3% | 1.6% | 0.1% | 100% | 100% | 84% | 61%
COc1cc2ncnc(Nc3ccc4c(cnn4Cc4ccccc4)c3)c2cc1OC.Cl [GW282449A] | 100% | 77% | 100% | 100% | 100% | 100% | 87% | 100% | 100% | 96%
COc1ccccc1-c1cc(/C=C2\C(=O)Nc3ncc(Br)cc32)cc(Br)c1O [GW442130X] | 97% | 100% | 100% | 7.2% | 22% | 44% | 100% | 75% | 97% | 97%
COC(=O)Nc1nc2ccc(Oc3ccc(NC(=O)Nc4cc(C(F)(F)F)ccc4F)cc3)cc2s1.Cl [GW693917A] | 37% | 95% | 61% | 4.8% | 6.2% | 4.5% | 73% | 92% | 82% | 80%
COc1cccc(-n2ncc3c(N/N=C/c4ccncc4)ncnc32)c1 [GW784752X] | 88% | 100% | 51% | 65% | 73% | 85% | 89% | 100% | 90% | 88%
COc1cc2ncn(-c3cc(O[C@H](C)c4ccccc4Cl)c(C(N)=O)s3)c2cc1OC [GSK237701A] | 82% | 58% | 100% | 31% | 51% | 59% | 89% | 74% | 39% | 82%
COc1ccc2c(-c3ccnc(Nc4cccc(OC(F)(F)F)c4)n3)cnn2n1 [GW810372X] | 100% | 100% | 100% | 55% | 92% | 91% | 92% | 100% | 86% | 94%
NS(=O)(=O)c1ccc(N/N=C2\C(=O)Nc3ccc(C(=O)NCc4ccncc4)cc32)cc1 [GW300657X] | 100% | 100% | 96% | 7.6% | 21% | 37% | 89% | 100% | 89% | 5.5%
COc1cc(N2CCN(C(C)C)CC2)ccc1Nc1nc(Nc2ccc(F)cc2C(=O)NC[C@@H](O)CO)c2cc[nH]c2n1 [GSK1392956A] | 18% | 67% | 100% | 86% | 91% | 89% | 82% | 42% | 83% | 4.9%

Structure (SMILES) | Percent Control [1] | Percent Control [2] | Percent Control [3] | Percent Control [4] | Percent Control [5] | Percent Control [6] | Percent Control [7] | Percent Control [8] | Percent Control [9] | Percent Control [10]
CN1CCN(C(=O)c2ccc(NC(=O)Nc3ccc(N(C)c4ccnc(Nc5ccc(CS(C)(=O)=O)cc5)n4)cc3)cc2)CC1.Cl [GW830263A] | 6.7% | 6.5% | 92% | 7.1% | 11% | 2% | 91% | 96% | 75% | 61%
CC(C)COC(=O)c1ccc2c(c1)/C(=C/Nc1ccc(S(N)(=O)=O)cc1)C(=O)N2 [GW416981X] | 100% | 100% | 100% | 23% | 55% | 59% | 100% | 100% | 100% | 6.3%
COc1cc(/C=N/Nc2ncnc3[nH]ncc23)ccc1O [GW578748X] | 100% | 100% | 100% | 42% | 70% | 88% | 95% | 100% | 100% | 68%
O=C1Nc2ccc(C(=O)c3ccco3)cc2C1=Cc1cc(Cl)c(O)c(Cl)c1 [GW406108X] | 79% | 100% | 100% | 33% | 75% | 61% | 95% | 100% | 87% | 30%
COc1ccc2cc(-c3c(-c4ccncc4)nc(-c4ccc(S(C)(=O)=O)cc4C)n3C)ccc2c1 [SB-633825] | 57% | 61% | 100% | 73% | 70% | 60% | 71% | 74% | 57% | 91%
COc1ccc2[nH]c3c4[nH]c5ccc(OC)cc5c4c4c(c3c2c1)C(=O)NC4=O [GW296115X] | 29% | 69% | 90% | 40% | 59% | 47% | 79% | 89% | 89% | 50%
C/C(Nc1ccc(S(N)(=O)=O)cc1)=C1/C(=O)Nc2ccccc21 [GW335962X] | 100% | 100% | 69% | 7.9% | 25% | 42% | 84% | 100% | 75% | 12%
Cl.O=S1CCN(Cc2ccc(-c3ccc4ncnc(Nc5ccc(OCc6ccccc6)c(F)c5)c4c3)o2)CC1 [GW576924A] | 100% | 100% | 100% | 100% | 100% | 100% | 92% | 90% | 100% | 100%
NS(=O)(=O)c1ccc(N/N=C2\C(=O)Nc3ccc(-c4cnco4)cc32)cc1 [GW276655] | 52% | 66% | 100% | 15% | 39% | 38% | 89% | 100% | 100% | 20%
CCc1ccc(Oc2nccc(-c3c(-c4ccc(F)cc4)ncn3C3CCNCC3)n2)cc1 [SB-242719] | 80% | 82% | 100% | 86% | 98% | 98% | 100% | 99% | 90% | 80%
NS(=O)(=O)c1ccc(Nc2ncc(-c3ccccc3)o2)cc1 [GW572399X] | 100% | 100% | 100% | 55% | 72% | 78% | 100% | 100% | 100% | 78%
CC1=C(C(=O)Nc2ccc3[nH]ncc3c2)C(c2ccc(Cl)c(Cl)c2)CC(=O)N1 (stereo not drawn) [GSK299115A] | 82% | 79% | 100% | 72% | 97% | 68% | 87% | 93% | 77% | 89%
Cl.O=C(Nc1ccc(Oc2ccc3[nH]c(NC(=O)c4ccco4)nc3c2)cc1)Nc1cc(C(F)(F)F)ccc1F [GW683134A] | 36% | 100% | 53% | 5% | 6% | 3% | 100% | 100% | 100% | 85%
CCn1c(-c2nonc2N)nc2c(C#CC(C)(C)O)nc(OCCNC)cc21.Cl [GSK949675] | 100% | 100% | 100% | 100% | 100% | 100% | 100% | 90% | 14% | 91%
COc1cccc(-c2c[nH]c3c(N/N=C/c4ccncc4)ncnc23)c1 [GW814408X] | 100% | 100% | 31% | 64% | 100% | 100% | 97% | 98% | 98% | 79%
C[C@@H](Oc1cc(-n2cnc3ccc(OC4CCN(C)CC4)cc32)sc1C(N)=O)c1ccccc1Cl [GSK579289A] | 76% | 86% | 100% | 49% | 82% | 91% | 88% | 71% | 100% | 69%
Cc1cc(O)cc(C)c1/C=C/c1cncc(C(N)=O)c1 [GW435821X] | 100% | 100% | 67% | 98% | 94% | 100% | 100% | 100% | 100% | 90%
CCS(=O)(=O)c1ccc(OC)c(Nc2ncc(-c3cccc(OC)c3)o2)c1 [GW580509X] | 30% | 100% | 100% | 16% | 46% | 67% | 100% | 100% | 100% | 90%
Cl.O=C(O[C@H]1CN[C@H](C#Cc2cc3ncnc(Nc4ccc5c(cnn5Cc5ccccc5)c4)c3s2)C1)N1CCOCC1 [GSK200398A] | 99% | 97% | 55% | 70% | 87% | 95% | 96% | 100% | 93% | 100%
NS(=O)(=O)c1ccc(N/N=C2\C(=O)Nc3ccc(Cl)cc32)cc1 [GW280670X] | 100% | 100% | 100% | 43% | 94% | 89% | 100% | 100% | 100% | 40%
